This is a sample that favours compounds with a hit; in the whole collection about 5% have one here.
USP8 inh – inhibitors of human USP8 deubiquitinase; P40818; purified USP8, Ub-rhodamine cleavage fluorescence, 30 min; inhibition, % at 20 µM; 4.2% of 47,000 active; AID 1645853
USP7 block – inhibitors of human USP7 deubiquitinase | 0.3% of 47,000 active | purified USP7, Ub-rhodamine cleavage fluorescence | AID 1645854 | Q93009 | inhibition, % at 20 µM
Target sequence (Q93009 whole entry, looked up): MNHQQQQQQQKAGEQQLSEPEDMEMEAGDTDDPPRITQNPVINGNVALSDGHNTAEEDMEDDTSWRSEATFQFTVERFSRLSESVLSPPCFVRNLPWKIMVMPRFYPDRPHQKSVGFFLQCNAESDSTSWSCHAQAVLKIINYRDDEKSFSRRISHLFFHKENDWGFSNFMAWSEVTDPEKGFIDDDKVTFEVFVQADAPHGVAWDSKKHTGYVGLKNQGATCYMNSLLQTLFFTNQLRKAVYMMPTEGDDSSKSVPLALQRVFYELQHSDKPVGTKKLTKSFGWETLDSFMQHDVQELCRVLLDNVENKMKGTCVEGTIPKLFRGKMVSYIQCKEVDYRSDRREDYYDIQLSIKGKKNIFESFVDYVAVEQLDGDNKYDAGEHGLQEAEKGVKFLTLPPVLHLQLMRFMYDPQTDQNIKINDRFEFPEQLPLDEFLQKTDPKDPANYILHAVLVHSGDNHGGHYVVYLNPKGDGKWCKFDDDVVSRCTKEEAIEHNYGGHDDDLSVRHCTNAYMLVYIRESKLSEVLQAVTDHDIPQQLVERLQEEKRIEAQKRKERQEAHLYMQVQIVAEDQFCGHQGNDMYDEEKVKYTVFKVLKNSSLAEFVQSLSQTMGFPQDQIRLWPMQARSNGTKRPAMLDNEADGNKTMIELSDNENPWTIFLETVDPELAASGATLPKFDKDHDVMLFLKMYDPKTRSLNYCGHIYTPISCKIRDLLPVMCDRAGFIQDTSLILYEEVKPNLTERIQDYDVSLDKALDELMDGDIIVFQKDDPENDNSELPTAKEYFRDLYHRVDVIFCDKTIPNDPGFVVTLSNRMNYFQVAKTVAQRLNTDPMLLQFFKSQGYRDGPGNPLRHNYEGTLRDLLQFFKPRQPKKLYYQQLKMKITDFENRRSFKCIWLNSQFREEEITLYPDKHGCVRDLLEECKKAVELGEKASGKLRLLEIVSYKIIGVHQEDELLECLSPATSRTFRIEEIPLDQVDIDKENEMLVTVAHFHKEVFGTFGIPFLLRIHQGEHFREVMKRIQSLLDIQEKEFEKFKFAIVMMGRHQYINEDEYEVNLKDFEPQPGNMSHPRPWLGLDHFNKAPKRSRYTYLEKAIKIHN
UCHL1 inh – inhibitors of human UCHL1 deubiquitinase; inhibition, % at 20 µM; AID 1645859; purified UCHL1, Ub-rhodamine cleavage fluorescence; 0.2% of 47,000 active
USP10 block – human USP10 deubiquitinase inhibition; purified USP10, Ub-rhodamine fluorescence, 60 min; inhibition, % at 20 µM; 1.1% of 47,000 active; AID 1645856
Active calls of the source: *. Rule as the data show it: active = inhibition above about 30%; inactive = the rest.

SMILES	USP8 inh	USP7 block	UCHL1 inh	USP10 block
Cc1ccc(NC(=O)Cn2cc(S(=O)(=O)c3ccccc3)c(=O)c3ccc(C)nc32)cc1	41*	-6	-15	-7
CC1CCN(CCCNC(=O)CCc2nnc3n(Cc4ccc(Cl)cc4)c(=O)c4ccccc4n23)CC1	0	-100	-3	-4
COc1ccc(NC(=O)Nc2ccc(-c3nnc(-c4ccccc4)o3)cc2)cc1OC	1	3	1	-2
O=C(c1cc2c(s1)CN(C1CCCC1)C2)N1CCCN(c2ncccn2)CC1	84*	-8	0	-9
CSc1ccc(CNC(=O)Cn2c(=O)[nH]c3c(-c4ccccc4)c[nH]c3c2=O)cc1	73*	10	2	22
CC(Oc1ccc(C(C)C)cc1)C(=O)Nc1nonc1-c1ccccc1 (stereo unspecified)	9	3	2	13
COc1ccc(CN2C[C@@H]3C[C@]3(c3ccccc3)C(=O)c3ncccc32)cc1	84*	-17	5	1
CCn1c(SCC(=O)NC2CCCCC2)nc2ccccc21	-12	-18	0	-1
O=S1(=O)CCN(Cc2c(F)cccc2F)c2c(F)nc(N3CCOCC3)c(F)c21	93*	-5	9	6
Cc1ncsc1C(=O)N1CCC(c2cc(=O)n3[nH]ccc3n2)CC1	3	-4	-2	0
CC(C)Cc1nc2sc3c(NCCN4CCOCC4)ncnc3c2c2c1CCC2	-16	-2	5	0
CC(C)Cc1csc2c1c(=O)n(C)c(=O)n2CC(=O)NCc1ccccc1	27	5	0	18
O=C(CCc1nnc2ccc(N3CCCCC3)nn12)N1CCC(Cc2ccccc2)CC1	13	-7	-2	-3
CCc1ccc(S(=O)(=O)Oc2ccc(OCc3ccccc3)cc2)cc1	28	11	6	12
COc1ccc(NC(=O)c2ccc(COc3ccc(F)cc3)o2)cc1OC	17	3	6	-2
Cc1ccc(S(=O)(=O)Nc2ccc(O)c(S(=O)(=O)c3ccc(C)cc3)c2)cc1	33*	7	5	13
O=C1NC2(CCc3ccccc31)CCN(Cc1ccnc(N3CCOCC3)n1)C2 (stereo unspecified)	-2	1	-1	0
CN(Cc1ccccc1)C(=O)Cn1c(=O)[nH]c2c(-c3ccccc3)c[nH]c2c1=O	46*	1	-9	-8
CCOc1ccc(-c2nc(SCC(=O)Nc3cccc(C)c3)n3[nH]c(=O)cc3n2)cc1	42*	-141	14	53*
O=C(O)C1=CC(/C=C/c2ccccc2)n2ncc(C(=O)Nc3ccc(F)cc3)c2N1 (stereo unspecified)	41*	-142	-156	-7
COc1cccc(NC(=O)CN2C(=O)C3CCCC3=Nc3ccccc32)c1 (stereo unspecified)	7	4	5	6
Cc1ccccc1-c1nnc2sc(COc3ccc(Cl)cc3)nn12	31*	8	5	26
COc1ccc(C2(C(=O)N3CCC4(CC3)CC4)CCOCC2)cc1	4	-10	1	1
COc1ccc(CNC(=O)c2ccc(N3CCOCC3)c([N+](=O)[O-])c2)cc1	-77	4	0	0
CC(=O)c1cccc(NC(=O)C2c3ccccc3C(=O)N(C3CCCC3)C23CCCCC3)c1 (stereo unspecified)	65*	-10	-9	-8
SMILES	USP8 inh	USP7 block	UCHL1 inh	USP10 block
CCc1[nH]c(=O)cc2cc(OC)c(OC)cc12	91*	-51	48*	79*
O=C(Cn1c(CNC(=O)c2ccccc2)nc2ccccc21)Nc1ccc(F)cc1	72*	18	1	44*
O=C(CCCCn1c(=O)c2ccccc2n(CC(=O)NCCC2=CCCCC2)c1=O)NCc1ccco1	42*	-24	0	0
COc1cccc(-c2cn3c(-c4ccccc4)c(-c4ccccc4)nc3n2-c2cccc(Cl)c2)c1	81*	4	5	1
Cc1ccc2c(C)c(C(=O)N(Cc3ccc(Cl)cc3)Cc3ccco3)oc2c1C	49*	12	8	16
Cn1c(=O)c2c(nc(N3CCOCC3)n2CCSc2nnnn2-c2ccccc2)n(C)c1=O	-16	-4	-3	-1
O=C(O)c1cccc2[nH]c(-c3ccc(O)cc3)nc12	41*	4	2	3
COc1ccccc1NCC(=O)N1c2ccccc2NC(=O)C1(C)C	34*	6	5	0
COC(=O)c1ccccc1NC(=O)C1CCCN(c2nnc(-n3cccc3)s2)C1 (stereo unspecified)	40*	10	8	15
Cc1oncc1C(=O)N1CC[C@H]2CO[C@H](CN3CCOCC3)[C@H]2C1	-141	6	22	0
COc1ccc(C)cc1NCC(=O)Nc1ncc(Cl)c(C)c1Cl	36*	-12	-9	-5
O=C(Cn1c(=O)ccn(Cc2ccccc2Cl)c1=O)NCC1CCCO1 (stereo unspecified)	0	-1	-2	1
COc1cc(C2CCN(C(=O)c3ccc(Cl)cc3)CC2)on1	1	-4	0	0
COc1ccc(S(=O)(=O)N(CC(=O)NCc2ccco2)c2ccc(C)cc2)cc1	30*	-11	5	0
COc1cccc(C(=O)Nc2nc(-c3nnn(-c4ccc(C)c(F)c4)c3C)ns2)c1	56*	16	7	48*
O=C(O)c1ccc(NCc2nc3ccccc3n2Cc2ccccc2F)cc1	23	-8	-2	7
Fc1cccc(-c2nnc3sc(-c4ccco4)nn23)c1	43*	6	0	0
COc1ccc(NC(=O)C(C)n2nc(-c3ccccc3)c3cc(Cl)ccc32)cc1 (stereo unspecified)	-1	-1	-2	0
CC(C)NS(=O)(=O)c1ccc(NC(=O)C(C)Oc2ccccc2C#N)cc1 (stereo unspecified)	2	10	7	4
Cc1cc(S(=O)(=O)N2CCC(C3(C)NC(=O)NC3=O)CC2)ccc1F (stereo unspecified)	53*	8	2	15
O=C1N(Cc2cccc(Cl)c2)CCN1c1ccc2c(c1)CCC2	10	-7	2	12
Cc1ccc(NC(=O)CNC(=O)c2cc3ccccc3o2)cc1	-7	3	1	14
O=C(Nc1cccc(F)c1)Nc1cccc(-c2nnc(-c3ccccc3)o2)c1	31*	10	4	32*
O=C(Nc1ccccc1)c1cccnc1Nc1ccc([N+](=O)[O-])cc1	-176	-124	-165	-10
CCOc1ccc(-n2c(SCC(=O)N(c3ccccc3)c3ccccc3)nc3sc4c(c3c2=O)CCN(C)C4)cc1	5	-3	-2	-6
O=C(Nc1cccc(Cl)c1)c1cc(-c2cccnc2)n[nH]1	83*	8	5	47*
Cc1c(F)cccc1NC(=O)C1CCCN(c2nnc3ccccn23)C1 (stereo unspecified)	17	-5	4	0

Screens from PubChem BioAssay.
